Measured values taken from PubChem BioAssay (NCATS).
Results filed as inconclusive are left out. Where a call stands in place of a potency, no number is given. Values without a mark were called inactive. The source made the active and inactive calls. Calls come from the whole dose curve; as a rule, active = well fitted curve in the direction sought with a large enough effect; inconclusive = small, poorly fitted or top-dose-only effect, or another doubt; inactive = no such curve, though single readings can be large; an effect the other way counts as inactive or inconclusive.

Key:
[1] = test system: Zika virus NS2B-NS3 protease (linked construct); assay: Primary screen NINDS Rhodamine qHTS for Zika virus inhibitors (AID 1347160); note: nearly all actives have a fitted effect of over 55% in size; note: potency is the fitted concentration of half-maximal effect
Method in brief: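 Aprotinin served as in-plate control. Conditions: 25 nM linked NS2B-NS3, pH 8.0 Tris buffer, titrated compounds, 15 min preincubation and 15 min reaction with 1.5 microM Rhod110 substrate at room temperature.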

[2] = qHTS for Inflammasome Signaling Inhibitors: IL-1-beta AlphaLISA screen against the NCATS CANVASS Library (AID 1347379);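 note: human THP-1 cells primed with LPS then triggered with ATP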;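 for potency: secreted IL-1B measured as AlphaLISA emission at 615 nm; potency is the fitted concentration of half-maximal effect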
Method in brief: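 THP-1, 1 hr compound pre-incubation, then LPS 250 ng/mL + ATP 1.25 mM (final); 16 hr total with compound; IL-1B AlphaLISA, ex 680/em 615 nm; 11-point qHTS, up to 57.5 uM final.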

[3] = qHTS for Antimalaria activity screened against the NCATS CANVASS Library (AID 1347380); note: nearly all actives have a fitted effect of over 40% in size; note: potency is the fitted concentration of half-maximal effect
Method in brief: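 SYBR Green fluorescence (ex 485, em 535 nm) read after saponin/Triton lysis and 18 h further incubation; Dd2 asexual blood-stage parasites, 72 h compound exposure, 11-pt concentration series, 2.5% hematocrit, 0.3% parasitemia.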

[4] = COV-362 Cancer Cell Toxicity qHTS against the NCATS CANVASS Library (AID 1347352); note: potency is the fitted concentration of half-maximal effect
Method in brief: (§1)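 1000 cells/well, 4 h pre-incubation 37 °C/5% CO2; 11-pnt titration; 72 h; CellTiter-Glo 15 min RT, luminescence.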

[5] = SDT Cancer Cell Toxicity qHTS against the NCATS CANVASS Library (AID 1347365); note: nearly all actives have a fitted effect of over 60% in size; note: potency is the fitted concentration of half-maximal effect
Method in brief: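 Luminescent ATP read-out (CellTiterGlo) after 72 hr compound exposure of dog glioma SDT cells, 500 per well. Eleven-point titrations; bortezomib titration run alongside as control.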

[6] = Vero-766 cells viability qHTS against the NCATS CANVASS Library: Counterscreen for Zika virus inhibition assay (AID 1347394); note: nearly all actives have a fitted effect of over 60% in size; note: potency is the fitted concentration of half-maximal effect
Method in brief: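 Counterscreen for toxicity: Vero 766 cells exposed 72 h to an 11-point compound series, viability by CellTiter-Glo.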

[7] = J3T Cancer Cell Toxicity qHTS against the NCATS CANVASS Library (AID 1347371); note: potency is the fitted concentration of half-maximal effect
Method in brief: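 Dog glioma J3T, 500 cells/well; cpd 11-pt qHTS; 72 hr, 37C/5% CO2; CellTiterGlo ATP luminescence readout.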

[8] = qHTS for inhibitors of Wild type Zika virus screened against the NCATS CANVASS Library (AID 1347396);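 note: ATP luminescence of surviving cells so rescue from viral cell killing; series mostly up to about 46 µM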
Method in brief: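 Vero 766 cells, 1000/well, o/n attach; cpds pin-transferred (11-pt qHTS); WT Zika added; 72 h, 37C, 5% CO2; CellTiter Glo lumi. Uninfected + vehicle = 100% inhibition.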

[9] = UWB1.289-WTBRCA1 Cancer Cell Toxicity qHTS against the NCATS CANVASS Library (AID 1347354)
Method in brief: as §1

[10] = NCATS anti-infectives library activity on HEK293 viability as a counter-qHTS vs the C. elegans viability qHTS (AID 1745854)
Method in brief: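 CellTiter-Glo luminescence, read on a CCD imager, scored viability of HEK293 cells after 24 hr compound exposure at 37C. Library tested in several concentrations, 1:5 steps, up to 41.7 uM; digitonin served as control.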

For `C/C=C(/C)c1cc(O)c(C)c2c1Oc1cc(O)cc(C)c1C(=O)O2`, the Potency [1] was 24.7 µM (active), the Potency [2] was “inactive” and the Potency [3] was “inactive”.

With `COC12OC1(C13OC1(OC)C(=O)c1cc4cc(C)oc(=O)c4c(O)c1C3O)C(O)c1c(cc3cc(C)oc(=O)c3c1O)C2=O` (centres undefined) the Potency [1] was 3.11 µM (active), the Potency [4] was “inactive” and the Potency [5] was “inactive”.

For `CC(=O)Oc1cc2c(c(OC(C)=O)c1C1CCc3cc(Cl)c(Cl)n31)C(=O)n1c-2cc(Cl)c1Cl` (centres undefined), the Potency [1] was 3.92 µM (active), the Potency [4] was 9.41 µM (active) and the Potency [5] was 10.5 µM (active). The Potency [6] was 9.33 µM (active).

With `CN1CC[C@]2(c3cccc4c3N[C@H]3N(C)CC[C@@]43[C@]34CCN(C)[C@H]3Nc3ccccc34)c3ccccc3N[C@H]12` the Potency [1] was “inactive”, the Potency [4] was 14.9 µM (active) and the Potency [5] was 4.18 µM (active). The Potency [7] was 9.35 µM (active), the Potency [2] was 21.7 µM (active) and the Potency [3] was 0.0375 µM (active). The Potency [6] was 20.9 µM (active).

For `CC(=O)O[C@H]1c2ccccc2-c2c3c(cc4c2[C@@H]1N(C(C)=O)CC4)OCO3`, the Potency [1] was 55.3 µM (active), the Potency [4] was “inactive” and the Potency [3] was “inactive”. For the same molecule, the outcome [8] was “inactive”.

For `CC(C)[C@]12CC[C@@]3(C)[C@H](C)CC[C@H](O)[C@@]3(CC1)c1cc3c(cc12)[nH]c1ccccc13`, the Potency [1] was 27.7 µM (active), the Potency [4] was “inactive” and the Potency [9] was “inactive”. For the same molecule, the Potency [5] was “inactive”, the Potency [7] was “inactive” and the Potency [2] was “inactive”. For the same molecule, the outcome [8] was “inactive”.

In the case of `COc1cc(/C=C/C(=O)OC[C@@H](Cc2ccc(O)c(OC)c2)[C@@H](COC(=O)/C=C/c2ccc(O)c(OC)c2)Cc2ccc(O)c(OC)c2)ccc1O`, the Potency [1] is reported as 31.1 µM (active), the Potency [4] is reported as 18.8 µM (active) and the Potency [7] is reported as “inactive”. For the same molecule, the Potency [3] was 0.265 µM (active).

With `C[n+]1cc2cc(C(N)=O)[nH]c3c(=N)c(Cl)c(N)c1c23` the Potency [1] was 44 µM (active), the Potency [4] was “inactive” and the Potency [9] was “inactive”. The Potency [5] was 16.6 µM (active), the Potency [2] was “inactive” and the Potency [3] was “inactive”. The Potency [6] was “inactive” and the outcome [8] was “inactive”.

In the case of `CCC(=O)N[C@@H](C[C@H](C)C(Cl)(Cl)Cl)C(=O)N1C(=O)C=C(OC)[C@@H]1CC(C)C`, the Potency [1] is reported as “inactive”, the Potency [4] is reported as “inactive” and the Potency [2] is reported as “inactive”. The Potency [3] was “inactive”.

For `COc1cc2c(cc1OC)[C@@H](c1ccc3c(c1)OCO3)C(C)C(C)C2=O` (some centres undefined), the Potency [1] was “inactive”, the Potency [4] was “inactive” and the Potency [9] was “inactive”. For the same molecule, the Potency [7] was “inactive”, the Potency [3] was “inactive” and the outcome [8] was “inactive”.

For `O[C@H]1c2ccccc2-c2c3c(cc4c2[C@@H]1NCC4)OCO3`, the Potency [1] was 49.3 µM (active), the Potency [5] was 18.7 µM (active) and the Potency [7] was “inactive”. The Potency [2] was 24.3 µM (active) and the Potency [6] was 20.9 µM (active).

With `C/C=C(/C)c1c(Cl)c(OC)c(C)c2c1Oc1c(Cl)c(O)c(Cl)c(C)c1C(=O)O2` the Potency [1] was 1.39 µM (active), the Potency [5] was “inactive” and the Potency [2] was “inactive”. For the same molecule, the Potency [3] was “inactive” and the Potency [6] was 3.71 µM (active).

For `C=C[C@@]1(C)CC[C@@H]([C@H](C)C(=O)/C=C/C(C)(C)O)O1`, the Potency [1] was 55.3 µM (active), the Potency [7] was 23.5 µM (active) and the Potency [3] was “inactive”. The outcome [8] was “inactive”.

With `COc1ccc2[nH]c3c(c2c1)CCN1C[C@H]2C[C@@H](OC(=O)c4cc(OC)c(OC)c(OC)c4)[C@H](OC)[C@@H](OC)[C@H]2C[C@H]31` the Potency [1] was “inactive” and the Potency [3] was 7.47 µM (active).

For `CO[C@H]1[C@@H](OC(=O)/C(C)=C\[C@@H]2O[C@@H]2[C@H]2O[C@H]2C)[C@H](O)[C@H](OCC23C[C@@H]4[C@H](C)CC[C@H]4C4(C=O)CC2C=C(C(C)C)C34C(=O)O)O[C@@H]1C` (some centres undefined), the Potency [1] was 22 µM (active), the Potency [9] was “inactive” and the Potency [6] was “inactive”. The outcome [8] was “inactive”.

With `C=C1CC[C@@H](Br)C(C)(C)[C@]12CC=C(C)C(=O)C2` the Potency [1] was “inactive”, the Potency [9] was “inactive” and the Potency [7] was “inactive”. The Potency [3] was “inactive”.

In the case of `Cc1occ2c1C(=O)c1c(cc(O)c(O)c1O)C2=O`, the Potency [1] is reported as 13.9 µM (active), the Potency [9] is reported as “inactive” and the Potency [5] is reported as 1.05 µM (active). For the same molecule, the Potency [7] was “inactive” and the Potency [2] was “inactive”.

With `C=C1CC[C@@H](O[C@H]2C[C@@](O)([C@H](C)NC(=O)c3[nH]c(C)c(Cl)c3Cl)[C@H](O)[C@@H](C)O2)[C@@H]2C=C[C@H](C)C(/C(O)=C3/C(=O)[C@H](C(C)C)N([C@@H]4O[C@H](C)[C@H](OC(N)=O)[C@H](OC(C)=O)[C@@H]4OC)C3=O)[C@@H]12` (some centres undefined) the Potency [1] was 15.6 µM (active), the Potency [4] was “inactive” and the Potency [9] was “inactive”. For the same molecule, the Potency [5] was “inactive”, the Potency [7] was “inactive” and the outcome [8] was “inactive”.

In the case of `CC[C@H]1[C@H](C)[C@H](c2cc(OC)c(OC)cc2OC)[C@@H](C)[C@H](c2cc(OC)c(OC)cc2OC)[C@@]12C=C(OC)C(=O)C=C2OC`, the Potency [1] is reported as 27.7 µM (active), the Potency [7] is reported as “inactive” and the Potency [3] is reported as 1.88 µM (active). The outcome [8] was “inactive”.

With `C[C@]12CC[C@]3(C1)[C@H](CC2=O)C[C@@H](OC(=O)c1ccccc1)[C@H]1[C@](C)(C(=O)O)CCC[C@@]13C` the Potency [1] was 19.6 µM (active), the Potency [7] was “inactive” and the Potency [2] was “inactive”. The Potency [3] was 0.0133 µM (active) and the Potency [6] was 6.6 µM (active).

For `C/C(=C\CC[C@@H](C)[C@H]1CC[C@]2(C)C3=CCC4C(C)(C)[C@@H](O)C[C@@H](O)[C@]4(C)C3[C@H](O)C[C@@]12C)CO` (some centres undefined), the Potency [1] was 19.6 µM (active), the Potency [9] was “inactive” and the Potency [5] was “inactive”. For the same molecule, the Potency [7] was “inactive”.

With `O=c1cc(-c2ccc(O)c(O)c2)oc2cc(O[C@@H]3O[C@H](CO)[C@@H](O)[C@H](O)[C@H]3O)cc(O)c12` the Potency [1] was 17.5 µM (active), the Potency [4] was “inactive” and the Potency [3] was 0.236 µM (active). For the same molecule, the outcome [8] was “inactive” and the Potency [10] was “inactive”.

In the case of `CC(C)=CC[C@H]1C[C@@]2(CC=C(C)C)C(=O)[C@](CC=C(C)C)(C(=O)C(C(=O)c3ccccc3)=C2O)C1(C)C`, the Potency [1] is reported as 4.4 µM (active).
